The panel holds about 79,000 compounds, 15% with a hit somewhere; the sample as a whole holds those more often. Unmarked numbers belong to inactive results. Rule as the data show it: active = growth inhibition above about 70%; inactive = the rest. Where a SMILES comes first, the peptide text is derived from it. [ ]: non-standard residue; d: D form. The star is where a group is joined. ξ: configuration not given here. ξL = CC(C)CC(N)C(=O)O; ClAc = O=C(CCl)*
assay: NCI Yeast Anticancer Drug Screen. Data for the rad50 strain (AID 155);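 also: 0% = growth of vehicle-only cultures of the same strain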; settings: S. cerevisiae rad50 strain growth inhibition; at 50.0 µM; stronger effect = higher value
Procedure, shortened: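 Vehicle-treated cultures provide the reference for the growth inhibition reported for compound-exposed, repair-deficient yeast.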

Structure (SMILES)	growth inhibition
CC1CCN(c2ccc([N+](=O)[O-])cc2)CC1	-17.6%
Cn1c(=S)sc2ccc3ccccc3c21	-17.4%
OCC1OC(Nc2ccccc2O)C(O)C(O)C1O (centres undefined)	41.5%
CCOC(=O)c1sc(N)nc1-c1ccccc1	10.7%
ClCCOC(OCCCl)OCCCl	-7.4%
CCCCCCCCCCCCCCCc1cc(=S)n(C)c2ccc(C)cc12	25.1%
C(=NCC1CCC(CN=Cc2ccco2)CC1)c1ccco1 (centres undefined)	-21%
CCCOC(=O)C(=O)C(C#N)c1ccccc1 (centres undefined)	21.1%
COc1ccc(NC(=S)N(C)C)cc1	19.5%
COc1cc(-c2cc(=O)c3c(C)cc(O)cc3o2)cc(OC)c1OC	-2.1%
CC1(O)CC2CC1C(C(=O)O)C2C(=O)O (centres undefined)	-0.85%
CCCCCCCCCCCC(=O)CCCCC	-29.5%
COC(=O)C1=CCCC2CN3CCc4c([nH]c5ccccc45)C3CC12 (centres undefined)	13.8%
CC(=O)c1cccc(OCc2ccccc2)c1	6.4%
O=C1OC(=O)C2C1OC1C(=O)OC(=O)C12 (centres undefined)	-35.6%
C[N+]12CCC34c5ccccc5NC3C3C(CC(=O)[O-])OCC=C(C1)C3CC42 (centres undefined)	-7.55%
CCCCCCCCCOCC(O)COc1ccccc1[N+](=O)[O-] (centres undefined)	-9.2%
O=C(N/N=C/c1ccc2c(c1)CCC2)c1cccc([N+](=O)[O-])c1	-17.9%
Clc1ccc(C=NCCN=Cc2ccc(Cl)c(Cl)c2)cc1Cl	-14.5%

Structure (SMILES)	growth inhibition
COc1ccc(/C=C/C(=O)c2ccc(Cl)cc2)c(OC)c1	20.5%
Nc1ccccc1SC1CC(=O)N(c2cccc3ccccc23)C1=O (centres undefined)	-19.6%
CC(C)Oc1ccc(C(=O)NS(=O)(=O)c2ccc(N)cc2)cc1	-25%
COc1cccc(/C=C/C(=O)c2ccc(Cl)cc2)c1OC	27%
CCCCCCC(=O)CCCCCCCCCCCCC(=O)OC	2.3%
O=C(CCCCCCCCCCBr)OCc1ccccc1	-34.2%
CC(C)C(C(=O)c1ccccc1)c1ccccc1 (centres undefined)	-0.3%
COc1cccc(CNc2ccc(SC)cc2)c1OC	10.2%
Cc1n[nH]c(=O)n(/N=C\c2c[nH]c3ccccc23)c1=O	0.2%
COc1ccc2ccccc2c1/C=N/N1CCCCC1	32.3%
C(=C/c1ccc(/C=C/c2ccccc2)cc1)/c1ccccc1	-22.1%
O=C1NC(c2ccc3ccccc3c2)Nc2ccccc21 (centres undefined)	-2.85%
N#C/C(=C/c1ccccc1Cl)C(N)=O	-12.2%
CC(C)CC(NC(=O)CCl)C(=O)NCC(=O)O (centres undefined) (ClAc-[ξL]-Gly-OH)	8.05%
CCOC(=O)CCc1ccc(O)c(O)c1	4.9%
NC(=O)c1ccccc1OCC(O)CO (centres undefined)	-7.6%
S=C(S)NC1CCCCCCCCCCC1	45.8%
Cc1ccccc1Nc1n[nH]c(=S)s1	46.1%

assay: NCI Yeast Anticancer Drug Screen. Data for the mec2-1 strain (AID 157); settings: S. cerevisiae mec2-1 strain, at 50.0 µM, stronger effect = higher value
Procedure, shortened: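 Strain: mec2-1 (DNA repair/cell cycle alteration). Compound exposure, then growth measured; inhibition expressed relative to vehicle.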

Structure (SMILES)	growth inhibition
CC1CCN(c2ccc([N+](=O)[O-])cc2)CC1	-29.9%
Cn1c(=S)sc2ccc3ccccc3c21	-11.1%
OCC1OC(Nc2ccccc2O)C(O)C(O)C1O (centres undefined)	15.6%
CCOC(=O)c1sc(N)nc1-c1ccccc1	4%
ClCCOC(OCCCl)OCCCl	-28.3%
CCCCCCCCCCCCCCCc1cc(=S)n(C)c2ccc(C)cc12	-13.5%
C(=NCC1CCC(CN=Cc2ccco2)CC1)c1ccco1 (centres undefined)	-24.8%
CCCOC(=O)C(=O)C(C#N)c1ccccc1 (centres undefined)	-0.35%
COc1ccc(NC(=S)N(C)C)cc1	-11%
COc1cc(-c2cc(=O)c3c(C)cc(O)cc3o2)cc(OC)c1OC	-9%
CC1(O)CC2CC1C(C(=O)O)C2C(=O)O (centres undefined)	-27.6%
CCCCCCCCCCCC(=O)CCCCC	-17.1%
COC(=O)C1=CCCC2CN3CCc4c([nH]c5ccccc45)C3CC12 (centres undefined)	-7.8%
CC(=O)c1cccc(OCc2ccccc2)c1	2.75%
O=C1OC(=O)C2C1OC1C(=O)OC(=O)C12 (centres undefined)	-33.1%
C[N+]12CCC34c5ccccc5NC3C3C(CC(=O)[O-])OCC=C(C1)C3CC42 (centres undefined)	-45%
CCCCCCCCCOCC(O)COc1ccccc1[N+](=O)[O-] (centres undefined)	-15.9%
O=C(N/N=C/c1ccc2c(c1)CCC2)c1cccc([N+](=O)[O-])c1	-30.9%
Clc1ccc(C=NCCN=Cc2ccc(Cl)c(Cl)c2)cc1Cl	-20.3%

Structure (SMILES)	growth inhibition
COc1ccc(/C=C/C(=O)c2ccc(Cl)cc2)c(OC)c1	-11.9%
Nc1ccccc1SC1CC(=O)N(c2cccc3ccccc23)C1=O (centres undefined)	-7.6%
CC(C)Oc1ccc(C(=O)NS(=O)(=O)c2ccc(N)cc2)cc1	-32.5%
COc1cccc(/C=C/C(=O)c2ccc(Cl)cc2)c1OC	30.1%
CCCCCCC(=O)CCCCCCCCCCCCC(=O)OC	-1.65%
O=C(CCCCCCCCCCBr)OCc1ccccc1	-40%
CC(C)C(C(=O)c1ccccc1)c1ccccc1 (centres undefined)	-10.1%
COc1cccc(CNc2ccc(SC)cc2)c1OC	12.9%
Cc1n[nH]c(=O)n(/N=C\c2c[nH]c3ccccc23)c1=O	-4.55%
COc1ccc2ccccc2c1/C=N/N1CCCCC1	19.6%
C(=C/c1ccc(/C=C/c2ccccc2)cc1)/c1ccccc1	-13.9%
O=C1NC(c2ccc3ccccc3c2)Nc2ccccc21 (centres undefined)	-9.2%
N#C/C(=C/c1ccccc1Cl)C(N)=O	-7.05%
CC(C)CC(NC(=O)CCl)C(=O)NCC(=O)O (centres undefined) (ClAc-[ξL]-Gly-OH)	9.65%
CCOC(=O)CCc1ccc(O)c(O)c1	1.85%
NC(=O)c1ccccc1OCC(O)CO (centres undefined)	-24.4%
S=C(S)NC1CCCCCCCCCCC1	23.8%
Cc1ccccc1Nc1n[nH]c(=S)s1	17.8%
